Among the test systems are NCI-H23 lung; NCI-H226 lung; HOP-62 NSCLC; NCI-H460 lung; HOP-92 NSCLC; NCI-H522 lung; A549/ATCC NSCLC; 786-0 renal; COLO 205 colon.
Common to all, as to test: NCI-60 one-dose screen, 48 h (100 = growth as untreated, 0 = no growth, -100 = all killed)
Holding throughout (details): 10 µM unless noted

This is part of a sample that, as a whole, favours compounds with a hit. Of some 83,000 tested, about 20% had one in any assay.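 Negative percent growth values reflect cell death: -40 means 40% of the cells present at the start died, and -100 means all died.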 A number with no mark means an inactive call. The source made the active and inactive calls. How the source made its calls: active means growth percent below 10; inactive means the rest.

Turning to `c1ccc(Cn2cc3c(c2)-c2oncc2CC3)cc1`, the growth in the assay with NCI-H23 lung was 46.6%; in the assay with NCI-H226 lung, 53%; in the assay with HOP-62 NSCLC, 21.1%; with NCI-H460 lung it was 8.32% (active); with HOP-92 NSCLC, 65.4%; with NCI-H522 lung, 21.3%. Also, the growth was 23.2% in the assay on A549/ATCC NSCLC, 37.1% with 786-0 renal and 15.9% in the assay with COLO 205 colon.

Consider `CCN(CC)CCn1c2ccc(OC)cc2c2sc3cc(OC)ccc3c(=O)c21`, for which the growth was 23.1% in the assay with NCI-H23 lung; 71.4% in the assay on NCI-H226 lung; 38.1% in the assay on HOP-62 NSCLC; 9.41% (active) in the assay with NCI-H460 lung; 41.7% with HOP-92 NSCLC; 48.1% in the assay with NCI-H522 lung. Besides, the values for the growth with A549/ATCC NSCLC, in the assay with 786-0 renal and with COLO 205 colon were 19.1%, 11.1% and 18.6%, respectively.

On to `COc1ccc(Nc2nc(-c3cc(O)c(C)c(C)c3O)cs2)cc1`, for which the growth in the assay on NCI-H23 lung is 78.1%; in the assay on NCI-H226 lung it was 96.3%; with HOP-62 NSCLC, 69.9%; in the assay with NCI-H460 lung, 39%; with HOP-92 NSCLC it was 90.5%; with NCI-H522 lung it was 34.8%. Besides, the growth was 58% in the assay on A549/ATCC NSCLC, 102% in the assay on 786-0 renal and 115% in the assay on COLO 205 colon.

Turning to `Cc1ccc(C(=O)c2ccc(CC(=O)N/N=C/c3ccccc3O)n2C)cc1`, the growth is 82.9% in the assay on NCI-H23 lung; 97% in the assay on NCI-H226 lung; 76% in the assay on HOP-62 NSCLC; 76.6% with NCI-H460 lung; 98.6% in the assay on HOP-92 NSCLC; 75.2% in the assay on NCI-H522 lung. In addition, the growth was 96.8% in the assay with 786-0 renal and 101% in the assay on COLO 205 colon.

Take `O=C1/C(=C/c2ccc([N+](=O)[O-])cc2)COc2ccc(O)cc21`: the growth in the assay on NCI-H23 lung was 96.6%; in the assay on NCI-H226 lung, 100%; in the assay on HOP-62 NSCLC it was 104%; in the assay on NCI-H460 lung it was 97.9%; in the assay on HOP-92 NSCLC, 110%; in the assay on NCI-H522 lung it was 62.2%. The growth was 97.1% in the assay on A549/ATCC NSCLC, 81.9% in the assay with 786-0 renal and 92.9% in the assay with COLO 205 colon.

In the case of `N#CC1=C(c2ccccc2)Nc2c(c(-c3ccc(Cl)cc3)nn2-c2ccccc2)C12C(=O)Nc1ccc(Cl)cc12` (stereo not given), the growth in the assay with NCI-H23 lung is 92.1%; in the assay on NCI-H226 lung it was 80.7%; in the assay with HOP-62 NSCLC, 77.3%; in the assay with NCI-H460 lung, 71.2%; in the assay on HOP-92 NSCLC, 61.8%; in the assay on NCI-H522 lung, 72.2%. The results for the growth in the assay with A549/ATCC NSCLC, with 786-0 renal and in the assay on COLO 205 colon were 54.7%, 79.2% and 73%, respectively.

On to `O=C(CN1C(=O)NC2NC(=O)NC21)N/N=C/c1ccccc1[N+](=O)[O-]` (stereo not given), for which the growth in the assay on NCI-H23 lung is 106%; in the assay on NCI-H226 lung, 87.6%; with HOP-62 NSCLC it was 103%; with NCI-H460 lung, 108%; with HOP-92 NSCLC, 115%; in the assay with NCI-H522 lung it was 96.5%. Besides, the results for the growth in the assay with A549/ATCC NSCLC, in the assay with 786-0 renal and in the assay on COLO 205 colon were 110%, 101% and 120%, respectively.

Consider `N#CC1=C(N)Oc2c(c(=O)[nH]c3ccc(Cl)cc23)C12C(=O)c1ccccc1C2=O`, for which the growth was 93.4% in the assay with NCI-H23 lung; 88.2% in the assay with NCI-H226 lung; 88.2% with HOP-62 NSCLC; 92.5% with NCI-H460 lung; 98.6% in the assay with HOP-92 NSCLC; 105% in the assay with NCI-H522 lung. Also, the growth in the assay on A549/ATCC NSCLC is 93.6%; with 786-0 renal, 96.4%; in the assay with COLO 205 colon, 110%.

Consider `COc1ccc(/C=N/C2=C(C#N)C(c3ccccc3)c3ccc4ccccc4c3O2)cc1` (stereo not given), for which the growth is 29.9% in the assay with NCI-H23 lung; 51.5% in the assay on NCI-H226 lung; 22% in the assay with HOP-62 NSCLC; 8.64% (active) in the assay with NCI-H460 lung; 41.4% with HOP-92 NSCLC; -7.09% (active) in the assay with NCI-H522 lung. Also, the growth with A549/ATCC NSCLC was 16.8%; in the assay with 786-0 renal, 24.4%; with COLO 205 colon, -26.3% (active).

Take `CC1=C([Se]CC(OC(=O)CC[Se]c2ccccc2)C(=O)NC(C)(C)C)C(=O)c2ccccc2C1=O` (stereo not given): the growth in the assay with NCI-H23 lung was -45.6% (active); in the assay on NCI-H226 lung, -49.4% (active); with HOP-62 NSCLC it was -36.1% (active); in the assay with HOP-92 NSCLC, -74.5% (active); with NCI-H522 lung it was -38.7% (active); in the assay with A549/ATCC NSCLC it was -1.39% (active). Further, the growth was -90.2% (active) in the assay on 786-0 renal and -90.1% (active) with COLO 205 colon.

With `C1CN(SSN2CCOCC2)CCO1`, the growth was 3.63% [100 µM] (active) in the assay on NCI-H23 lung; 26.5% [100 µM] in the assay on NCI-H226 lung; 91.9% [100 µM] in the assay on HOP-62 NSCLC; 10.8% [100 µM] with NCI-H460 lung; -0.94% [100 µM] (active) with HOP-92 NSCLC; -53.1% [100 µM] (active) with NCI-H522 lung. Further, the values for the growth in the assay with A549/ATCC NSCLC, in the assay on 786-0 renal and in the assay on COLO 205 colon were 35.7% [100 µM], -93% [100 µM] (active) and -70% [100 µM] (active), respectively.

For the compound `O=C(/C=C/c1ccccc1)Nc1ncc(Cc2ccccc2Cl)s1`, the growth was 51.8% with NCI-H23 lung; 48.6% in the assay with NCI-H226 lung; 18.9% in the assay on HOP-62 NSCLC; 14.1% in the assay on NCI-H460 lung; 65.1% in the assay on HOP-92 NSCLC; -11.2% (active) in the assay with NCI-H522 lung. Besides, the growth in the assay on A549/ATCC NSCLC is 30.8%; with 786-0 renal it was 45.7%; in the assay on COLO 205 colon, 2.14% (active).

Take `Nc1nc(-c2ccc(Cl)cc2)nc2c1sc(=S)n2-c1ccccc1`: the growth is 48.8% with NCI-H23 lung; 49.4% with NCI-H226 lung; 28.9% in the assay with HOP-62 NSCLC; 9.12% (active) in the assay on NCI-H460 lung; -19.3% (active) in the assay with HOP-92 NSCLC; 56.4% in the assay on NCI-H522 lung. Also, the growth in the assay with A549/ATCC NSCLC is 23.9%; in the assay with 786-0 renal, -52.9% (active); with COLO 205 colon, 64.4%.

Turning to `C=CCn1c(SCC(=O)Nc2ccc(C(=O)/C=C/c3ccc(Cl)cc3)cc2)nnc1-c1ccc(Br)cc1`, the growth is 83.7% in the assay on NCI-H23 lung; 80.7% in the assay on NCI-H226 lung; 104% with HOP-62 NSCLC; 83.1% with NCI-H460 lung; 87.2% in the assay on HOP-92 NSCLC; 60.3% in the assay with NCI-H522 lung. For the same compound, the growth with A549/ATCC NSCLC is 65.4%; with 786-0 renal it was 89%; in the assay with COLO 205 colon, 118%.

With `COc1ccc(C2=C(Br)C(=O)c3nc(C)ccc3C2=O)cc1`, the growth in the assay on NCI-H23 lung was 88.1%; in the assay with NCI-H226 lung, 83%; with HOP-62 NSCLC, 86.8%; in the assay on NCI-H460 lung it was 95.7%; with HOP-92 NSCLC it was 78%; in the assay on NCI-H522 lung it was 24%. The growth in the assay on A549/ATCC NSCLC was 98%; with 786-0 renal it was 103%; in the assay with COLO 205 colon, 0.376% (active).

Regarding `Cc1ccc(-c2nc([P+](c3ccccc3)(c3ccccc3)c3ccccc3)c(S(=O)(=O)c3ccc(C)cc3)o2)cc1`, the growth in the assay with NCI-H23 lung was 15%; in the assay with NCI-H226 lung it was 46.9%; in the assay on HOP-62 NSCLC, 17.7%; in the assay on NCI-H460 lung, 4.75% (active); in the assay with HOP-92 NSCLC it was -7.71% (active); in the assay with NCI-H522 lung it was 4.04% (active). The growth in the assay on A549/ATCC NSCLC is 27.5%; in the assay on 786-0 renal, -18.7% (active); with COLO 205 colon, -38.1% (active).

With `COc1cc2c(cc1OCCCN1CCN(CCCOc3cc4c(cc3OC)C(=O)N3CCC[C@H]3C=N4)CC1)C=CC(C)(C)O2`, the growth was -58.5% (active) with NCI-H23 lung; -70.3% (active) in the assay on NCI-H226 lung; -50.9% (active) in the assay with HOP-62 NSCLC; -94.8% (active) with NCI-H460 lung; -29.6% (active) with HOP-92 NSCLC; -80.5% (active) in the assay with NCI-H522 lung. Moreover, the growth was -79.2% (active) with A549/ATCC NSCLC, -97.1% (active) with 786-0 renal and -76.8% (active) in the assay on COLO 205 colon.

As for `C=C1C(=O)O[C@H]2[C@H]1CC/C(COC(=O)C(=O)c1cn(C)c3ccc(Cl)cc13)=C\CC[C@@]1(C)O[C@@H]21`, the growth was -60.1% (active) in the assay on NCI-H23 lung; -71.4% (active) in the assay with NCI-H226 lung; -70.1% (active) in the assay on HOP-62 NSCLC; -69.8% (active) with NCI-H460 lung; -82.9% (active) with HOP-92 NSCLC; -65.8% (active) in the assay with NCI-H522 lung. Besides, the growth in the assay on A549/ATCC NSCLC is -62.5% (active); with 786-0 renal, -97.6% (active); in the assay on COLO 205 colon, -64.7% (active).

On to `COc1ccc(NC(=O)c2sc3nc(C)c(C(=O)/C=C/c4ccccc4)cc3c2N)cc1`, for which the growth was 63% with NCI-H23 lung; 65.6% with NCI-H226 lung; 60.8% with HOP-62 NSCLC; 6.63% (active) in the assay with NCI-H460 lung; 109% with HOP-92 NSCLC; 41.7% with NCI-H522 lung. The growth was 2.08% (active) with 786-0 renal and 72.8% with COLO 205 colon.

On to `COc1ccc(Cc2cnc(NC(=O)c3cc(C)oc3C)s2)cc1`, for which the growth is 59.5% in the assay on NCI-H23 lung; 70.7% in the assay on NCI-H226 lung; 49.9% with HOP-92 NSCLC; 14.4% with NCI-H522 lung; 38.1% in the assay with A549/ATCC NSCLC; 43.4% in the assay on 786-0 renal. Besides, the growth with COLO 205 colon is 42.9%.

For the origin of these results see PubChem BioAssay (NCI).
